In PubChem BioAssay AID436 (Emory University Molecular Libraries Screening Center, 2006) one finds activity remaining (% of control) data, which are given here for 49 compounds.

In all, about 72,000 compounds went through this assay and about 350 (0.49%) were called active. The entries come from a sample that favours actives as a whole. A number with no mark means an inactive call.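 Rule for the calls: active = activity remaining at or below 50% of control, provided the compound also passes the data quality filters; inactive = the rest, including low values that fail the filters.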

Sequence of Ubiquitin carboxyl-terminal hydrolase BAP1 (Homo sapiens) (Q92560 whole entry, looked up): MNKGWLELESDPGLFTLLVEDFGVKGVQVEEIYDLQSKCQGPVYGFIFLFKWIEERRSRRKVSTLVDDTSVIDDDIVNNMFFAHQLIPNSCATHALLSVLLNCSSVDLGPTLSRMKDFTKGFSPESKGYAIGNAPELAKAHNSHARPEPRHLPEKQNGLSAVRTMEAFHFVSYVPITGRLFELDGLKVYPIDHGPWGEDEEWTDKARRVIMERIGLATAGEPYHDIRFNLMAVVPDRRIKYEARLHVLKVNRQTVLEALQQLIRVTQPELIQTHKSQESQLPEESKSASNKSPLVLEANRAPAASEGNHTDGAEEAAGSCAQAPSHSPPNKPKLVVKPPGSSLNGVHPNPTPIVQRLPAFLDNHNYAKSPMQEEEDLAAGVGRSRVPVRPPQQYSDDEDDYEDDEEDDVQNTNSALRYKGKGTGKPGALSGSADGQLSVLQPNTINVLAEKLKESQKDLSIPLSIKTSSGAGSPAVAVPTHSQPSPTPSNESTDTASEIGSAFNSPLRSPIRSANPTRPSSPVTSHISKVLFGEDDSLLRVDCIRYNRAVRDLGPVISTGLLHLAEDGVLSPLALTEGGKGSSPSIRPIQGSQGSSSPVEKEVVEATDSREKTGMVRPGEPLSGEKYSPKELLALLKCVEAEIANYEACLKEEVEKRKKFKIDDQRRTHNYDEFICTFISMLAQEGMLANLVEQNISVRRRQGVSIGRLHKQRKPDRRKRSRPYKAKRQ

The test concerns the target Ubiquitin carboxyl-terminal hydrolase BAP1 (Homo sapiens) (UniProt Q92560). Kind of test: BAP1 ubiquitin hydrolase activity blockers – biochemical, Ub-AMC fluorescence, kinetic, primary screen (AID 436).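 Note: 100% = DMSO wells rate and 0% = substrate alone blank rate.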 The following applies: recombinant BAP1, Ub-AMC hydrolysis fluorescence kinetic; at 20 µM; hits give low values.
Turning to `CCCCOc1ccc(C(=O)Nc2nc3ccc4nc(C)sc4c3s2)cc1`, the activity remaining (% of control) is 167%.

Consider `COc1ccc(NC(=O)c2cc3ccccc3oc2=O)cc1Cl`, for which the activity remaining (% of control) is 75.5%.

In the case of `O=C(CC(=O)Nc1ccc2c(c1)Cc1cc([N+](=O)[O-])ccc1-2)Nc1ccc2c(c1)Cc1cc([N+](=O)[O-])ccc1-2`, the activity remaining (% of control) is 74%.

`CCOc1ccc(C(=O)Nc2cccc(C(=O)Nc3cccc4ccccc34)c2)cc1[N+](=O)[O-]`: the activity remaining (% of control) was 71.1%.

Consider `NC(=O)c1c(NC(=O)c2ccc(Oc3ccccc3)cc2)sc2c1CCCCC2`, for which the activity remaining (% of control) is 77.2%.

On to `Cc1nnc2sc(-c3ccco3)nn12`, for which the activity remaining (% of control) was 63.2%.

Regarding `COc1ccc(-c2csc(NC(=O)c3ccc(S(=O)(=O)N4CC(C)CC(C)C4)cc3)n2)cc1C` (centres undefined), the activity remaining (% of control) is 92.9%.

In the case of `CCCOC(=O)c1cccc(NC(=O)COc2cccc(Cl)c2)c1`, the activity remaining (% of control) is 91.3%.

Regarding `FC(F)(F)c1nnc2sc(-c3ccco3)nn12`, the activity remaining (% of control) is 92.7%.

As to `COc1ccc(Cn2c(NCCO)nc3c2c(=O)n(C)c(=O)n3C)cc1`, the activity remaining (% of control) was 103%.

Take `Cc1ccccc1C(=O)Nc1ccc(C(=O)Nc2cccc(C(F)(F)F)c2)cc1`: the activity remaining (% of control) is 194%.

In the case of `COc1ccc(C=Nc2sc(C)c(C)c2C#N)cc1`, the activity remaining (% of control) is 103%.

For `O=c1[nH]c2cc(Cl)ccc2c(-c2ccccc2)c1Sc1ncn[nH]1`, the activity remaining (% of control) is 98.9%.

With `Cc1cccc(C)c1OCC(O)CN1CCCCC1` (centres undefined), the activity remaining (% of control) is 59.4%.

On to `CCOC(=O)c1c(N=c2oc3ccccc3cc2C(=O)Nc2ccc(F)cc2)sc(C)c1C`, for which the activity remaining (% of control) is 63.1%.

On to `Cc1c(N=Cc2cc(Br)ccc2O)c(=O)n(-c2ccccc2)n1C`, for which the activity remaining (% of control) was 106%.

With `O=c1[nH]nc(SCc2ccc(Cl)cc2)c(=O)[nH]1`, the activity remaining (% of control) was 64.4%.

Turning to `O=C(Nc1nnc(CCS(=O)(=O)c2ccc3ccccc3c2)s1)c1ccc(F)cc1`, the activity remaining (% of control) is 64.8%.

As to `O=C(NCc1ccccc1)c1nn2c(C(F)(F)F)cc(-c3ccccc3)nc2c1Br`, the activity remaining (% of control) was 70%.

Regarding `O=C(Nc1cccc(-c2nc3ccccc3o2)c1)C1CCCCC1`, the activity remaining (% of control) was 79.6%.

On to `CCOc1ccccc1NC(=O)c1c(NC(=O)c2cccs2)sc2c1CCC(C)C2` (centres undefined), for which the activity remaining (% of control) was 92.6%.

Regarding `O=C(Nc1cccnc1)c1ccc(Cl)c([N+](=O)[O-])c1`, the activity remaining (% of control) was 66%.

As to `Cc1nc2sc3ccccc3c2s1`, the activity remaining (% of control) was 122%.

Regarding `CCc1ccc2oc(-c3cccc(NC(=O)c4ccccc4Br)c3)nc2c1`, the activity remaining (% of control) is 56.4%.

On to `O=C(CSc1nc2sc3c(c2c(=O)[nH]1)CCCC3)NCc1ccccn1`, for which the activity remaining (% of control) is 170%.

As for `Fc1ccc2nc(Nc3nc4c(s3)CCCC4)sc2c1`, the activity remaining (% of control) was 43.8% (active).

For `CNc1nonc1C(=O)O`, the activity remaining (% of control) was 154%.

For the compound `CCOC(=O)c1c(NC(=O)c2cc3ccccc3oc2=O)sc(C(=O)CC)c1C`, the activity remaining (% of control) is 49.7%.

For the compound `CC(=O)NCCN1C(=O)C(=O)/C(=C(/O)c2ccc(Cl)cc2)C1c1ccccc1F` (centres undefined), the activity remaining (% of control) is 108%.

`CCCOc1ccc(C(=O)Nc2c(C)ccc3nsnc23)cc1`: the activity remaining (% of control) is 203%.

Turning to `CCN(CC)c1ccc2cc(-c3nc4ccc(Cl)cc4[nH]3)c(=O)oc2c1`, the activity remaining (% of control) was 278%.

`CCc1ccc(OC(=O)c2cc3cc(Br)ccc3oc2=O)cc1`: the activity remaining (% of control) was 80.8%.

In the case of `CC(C)(C)n1nnnc1C(c1cccs1)N(Cc1cccnc1)CC1CCCO1` (centres undefined), the activity remaining (% of control) was 80.9%.

Regarding `O=C(O)CCC(=O)Nc1ccc([N+](=O)[O-])cc1`, the activity remaining (% of control) was 64.9%.

With `O=C1CC(Nc2ccc3ccccc3c2)C(=O)N1c1ccccc1` (centres undefined), the activity remaining (% of control) is 163%.

In the case of `COC(=O)c1sc(-c2ccccc2)cc1NC(=O)c1ccc(S(=O)(=O)N2CCOCC2)cc1`, the activity remaining (% of control) is 193%.

For the compound `CC1=C(C(=O)OC(C)C)C(c2ccc(O)c([N+](=O)[O-])c2)C2=C(CCCC2=O)N1` (centres undefined), the activity remaining (% of control) was 90.5%.

In the case of `O=c1c2ccccc2nc(CSc2nnnn2-c2ccccc2)n1-c1ccccc1`, the activity remaining (% of control) was 37.5% (active).

As to `CCCCOC(=O)C1=C(C)NC2=C(C(=O)CCC2)C1c1ccc(OCC)c(OC)c1` (centres undefined), the activity remaining (% of control) was 72.5%.

Consider `Cn1c(C(C)(O)C(O)(c2ccccc2)c2ccccc2)nc2ccccc21` (centres undefined), for which the activity remaining (% of control) is 90.5%.

Consider `CCOC(=O)c1c(NC(=O)c2cccnc2)sc2c1CCCC2`, for which the activity remaining (% of control) is 131%.

For the compound `Cn1c(=N)n(CC(=O)c2ccco2)c2ccccc21`, the activity remaining (% of control) was 76.8%.

On to `O=C1NCCCC1C1=NC(CO)(CO)CO1` (centres undefined), for which the activity remaining (% of control) is 82.8%.

For the compound `COC(=O)C1=C(C)Nc2nnnn2C1c1ccccc1` (centres undefined), the activity remaining (% of control) was 171%.

As for `O=C(Nc1ccc(-c2cn3ccccc3n2)cc1)c1ccc(Br)cc1`, the activity remaining (% of control) is 63.1%.

Turning to `COC(=O)c1ccc(C(=O)Nc2cccc3c2C(=O)c2ccccc2C3=O)cc1`, the activity remaining (% of control) is 177%.

`Cc1ccc(C=Cc2ccncc2)cc1`: the activity remaining (% of control) is 139%.

In the case of `CN1C(=O)C(=O)/C(=C(/O)c2ccc(F)cc2)C1c1ccc(F)cc1` (centres undefined), the activity remaining (% of control) is 58.4%.

As to `CC(C)(C)c1ccc(C(=O)Nc2nnc(Cc3ccc(F)cc3)s2)cc1`, the activity remaining (% of control) is 75.1%.
